Unmarked numbers belong to inactive results. Results filed as inconclusive are left out. A call without a number means that no potency is given here. Calls of active or inactive are those of the source. Calls come from the whole dose curve; as a rule, active = well fitted inhibition curve with a large enough effect; inconclusive = small, poorly fitted or top-dose-only effect; inactive = flat fitted curve, though single readings scatter.
Target: Phospholipid hydroperoxide glutathione peroxidase GPX4 (Homo sapiens) (UniProt P36969)
Experiment: Primary qHTS Assay for Inhibitors of Recombinant Selenoprotein Glutathione Peroxidase 4 (GPX4) (AID 1845192); note: nearly all actives have a fitted effect of over 65% in size
Conditions: recombinant GPX4, GR-coupled NADPH fluorescence, 15 min; series mostly up to 50 µM
Method in brief: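 NADPH consumption followed by fluorescence at 340/450 nm, t=0 and after 15 min at room temperature. Reaction started with cumene hydroperoxide (0.5 mM final) after 30 min compound–GPX4 preincubation; final 200 nM GPX4, 100 nM GR, 1 mM GSH, 0.5 mM NADPH.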
Potency is the fitted concentration of half-maximal effect.

Phospholipid hydroperoxide glutathione peroxidase GPX4 (Homo sapiens), sequence (P36969 whole entry, looked up): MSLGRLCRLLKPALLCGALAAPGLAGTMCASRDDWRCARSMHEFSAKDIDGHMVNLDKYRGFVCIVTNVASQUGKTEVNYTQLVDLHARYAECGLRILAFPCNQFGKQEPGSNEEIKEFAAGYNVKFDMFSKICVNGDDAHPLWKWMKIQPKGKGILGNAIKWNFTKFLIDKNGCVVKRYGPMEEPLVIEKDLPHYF

Structure (SMILES)	Potency
CCCCn1ccc(N2CCC(c3ccccc3)CC2)c(Cl)c1=O	inactive
O=C(NNc1ccccc1)c1ccncc1	inactive
COc1ccccc1NC(=O)Nc1ccc2ccccc2c1	inactive
C[C@@H]1COCCN1c1cc(C2(S(C)(=N)=O)CC2)nc(-c2ccnc3[nH]ccc23)n1 (stereo not given in full)	20.2 µM (active)
CC1OC2OC3C(OCC(O)C3O)OC(=O)C34CCC(C)(C)CC3C3=CCC5C6(C)CC(O)C(OC7OC(CO)C(O)C(O)C7OC7OCC(OC(=O)CC(C)(O)CC(=O)OC1C(OC1OCC(O)C(O)C1O)C2O)C(O)C7O)C(C)(CO)C6CCC5(C)C3(C)CC4O (stereo not given)	inactive
CCOC(=O)c1cnn(-c2ccc(NC(=O)C(Cl)=C(Cl)Cl)cc2)c1C(F)(F)F	inactive
COc1ccc(Cl)cc1[C@@]1(F)C(=O)Nc2cc(C(F)(F)F)ccc21	inactive
CN(CCCNC(=O)c1ccc2nc3c(c(Cl)c2c1)CCCC3)Cc1ccccc1	inactive
Cc1ccc2c(Nc3ccc(Cl)cc3)nccc2c1Nc1ncccc1-c1ncnc2nc[nH]c12	inactive
O=C(NCc1ccc(Oc2ccccc2)cc1)c1nc(-c2cc(Br)c(O)c(Br)c2)no1	inactive
CCN(CC)c1ccc(C(=C2C=CC(=[N+](CC)CC)C=C2)c2cc(S(=O)(=O)O)ccc2S(=O)(=O)[O-])cc1	inactive
O=C(Nc1ccc(F)cc1)N1CCc2ccccc2C1c1ccc(C(F)(F)F)cc1 (stereo not given)	inactive
CC(C)(C)c1ccc(-c2nc3ccccc3[nH]2)cc1	inactive
C=C(C)C(=O)OC1[C@@H]2C(=C)C(=O)O[C@@H]2C[C@@H](C)[C@@H]2C=CC(=O)[C@@]12C (stereo not given in full)	inactive
COc1ccccc1-c1cc(Nc2cccc(CS(N)(=O)=O)c2)ncn1	inactive
CC1CCC2C(=CCC(O)C2(C)C)C1(C)Cc1c(O)cc(CO)c(C=O)c1O (stereo not given)	inactive
CC1(C)CC23[C@@H]4CC(=O)[C@@H]2COC(=O)[C@@H]3CC[C@H]41	inactive

Structure (SMILES)	Potency
CCN1CCN(Cc2ccc(-c3cc4c(NC(C)c5ccccc5)ncnc4[nH]3)cc2)CC1 (stereo not given)	14.3 µM (active)
CN1CCN(C(=O)c2ccc(Nc3nccc(-c4cccs4)n3)cc2Cl)CC1	inactive
Cn1cnc(-c2nccc3c(=O)[nH]c(OCCCC(F)(F)F)nc23)c1	22.7 µM (active)
CC(C)[C@@H](C)/C=C/[C@@H](C)[C@H]1CC[C@H]2C3=CC=C4C[C@@H](O)CC[C@]4(C)C3=CC[C@]12C	inactive
OCC(Cc1ccccc1)Nc1nc(Oc2ccc3c(c2)CCC3)nc2c1ncn2Cc1ccc(-c2ccccc2)cc1 (stereo not given)	inactive
O=C1c2c(O[C@@H]3O[C@H](CO)[C@@H](O)[C@H](O)[C@H]3O)cc(O)cc2OC1(O)Cc1ccc(O)cc1 (stereo not given in full)	inactive
CCCCn1c(-c2ccccc2)nc(-c2ccccc2)c1CN(Cc1ccc2c(c1)OCO2)Cc1ccc2c(c1)OCO2	inactive
Cc1ccc(C2(COC(=O)C(C)C)CO2)c(OC(=O)C(C)C)c1 (stereo not given)	inactive
Cn1nccc1Nc1nccc(-c2ccn([C@H](CO)c3ccc(Cl)c(F)c3)c(=O)c2)n1	inactive
COc1cc2ncnc(Oc3cccc(NC(=O)Nc4cc(C(C)(C)C(F)(F)F)on4)c3)c2cc1OC	inactive
CC1(C)CC[C@]2(C(=O)OC3OC(CO)C(O)C(O)C3O)CC[C@]3(C)C(=CCC4[C@@]5(C)CC[C@H](OC6OC(C(=O)O)C(O)C(O)C6O)C(CO)(CO)C5CC[C@]43C)[C@@H]2C1 (stereo not given in full)	inactive
Nc1ncnc2c1ncn2[C@@H]1O[C@H](CO)C[C@H]1O	inactive
O=[N+]([O-])c1ccc(-[n+]2nc(-c3ccccc3)nn2-c2ccc(I)cc2)cc1	inactive
O=C(NC(NC(=S)Nc1ccc(F)c([N+](=O)[O-])c1)C(Cl)(Cl)Cl)C(c1ccccc1)c1ccccc1 (stereo not given)	inactive
Cc1ccc(C(=O)N2CCN(c3ccc([N+](=O)[O-])cc3)CC2)cc1Cl	inactive
CC(=O)N1c2ccc(-c3ccc(C(=O)O)cc3)cc2C(Nc2ccc(Cl)cc2)CC1C (stereo not given)	inactive
C=C1/C(=C/C=C2\CCC[C@]3(C)[C@@H]([C@H](C)/C=C/C(=O)C4CC4)CC[C@@H]23)C[C@@H](O)C[C@@H]1O	inactive

Target: Luciferin 4-monooxygenase (Photinus pyralis) (UniProt P08659)
Experiment: Primary firefly luciferase (FLuc) qHTS assay for identification of artifact compounds. (AID 1845220); note: nearly all actives have a fitted effect of over 60% in size
Conditions: purified firefly luciferase, luminescence, 5 min; series mostly up to 54.1 µM
Method in brief: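 Cell-free, 1536-well qHTS. Buffer pH 7.6 with 0.01% Tween-20 and 0.05% BSA; 10 uM D-luciferin, 10 uM ATP; 10 nM P. pyralis luciferase; luminescence after 5 min.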

Structure (SMILES)	Potency	activity change, negative = inhibition
O=C(NNc1ccccc1)c1ccncc1	inactive	
COc1ccccc1NC(=O)Nc1ccc2ccccc2c1	8.49 µM (active)	
CC1OC2OC3C(OCC(O)C3O)OC(=O)C34CCC(C)(C)CC3C3=CCC5C6(C)CC(O)C(OC7OC(CO)C(O)C(O)C7OC7OCC(OC(=O)CC(C)(O)CC(=O)OC1C(OC1OCC(O)C(O)C1O)C2O)C(O)C7O)C(C)(CO)C6CCC5(C)C3(C)CC4O (stereo not given)	inactive	
COc1cc(O)c(C(=O)CCc2ccc(O)cc2)c(O[C@@H]2O[C@H](CO)[C@@H](O)[C@H](O)[C@H]2O)c1	inactive	
CCOC(=O)c1cnn(-c2ccc(NC(=O)C(Cl)=C(Cl)Cl)cc2)c1C(F)(F)F	inactive	
COc1ccc(Cl)cc1[C@@]1(F)C(=O)Nc2cc(C(F)(F)F)ccc21	inactive	
CN(CCCNC(=O)c1ccc2nc3c(c(Cl)c2c1)CCCC3)Cc1ccccc1	inactive	
Cc1ccc2c(Nc3ccc(Cl)cc3)nccc2c1Nc1ncccc1-c1ncnc2nc[nH]c12	inactive	
O=C(NCc1ccc(Oc2ccccc2)cc1)c1nc(-c2cc(Br)c(O)c(Br)c2)no1	inactive	
O=C(Nc1ccc(F)cc1)N1CCc2ccccc2C1c1ccc(C(F)(F)F)cc1 (stereo not given)	inactive	
CC(C)(C)c1ccc(-c2nc3ccccc3[nH]2)cc1	0.0294 µM (active)	
C=C(C)C(=O)OC1[C@@H]2C(=C)C(=O)O[C@@H]2C[C@@H](C)[C@@H]2C=CC(=O)[C@@]12C (stereo not given in full)	inactive	
COc1ccccc1-c1cc(Nc2cccc(CS(N)(=O)=O)c2)ncn1	inactive	
COc1cc2ncnc(Nc3ccc(Oc4ccccc4)cc3)c2cc1OC	inactive	
CC1CCC2C(=CCC(O)C2(C)C)C1(C)Cc1c(O)cc(CO)c(C=O)c1O (stereo not given)	inactive	
CC1(C)CC23[C@@H]4CC(=O)[C@@H]2COC(=O)[C@@H]3CC[C@H]41	inactive	
CCN1CCN(Cc2ccc(-c3cc4c(NC(C)c5ccccc5)ncnc4[nH]3)cc2)CC1 (stereo not given)	inactive	
CN1CCN(C(=O)c2ccc(Nc3nccc(-c4cccs4)n3)cc2Cl)CC1	inactive	

Structure (SMILES)	Potency	activity change, negative = inhibition
Cn1cnc(-c2nccc3c(=O)[nH]c(OCCCC(F)(F)F)nc23)c1	inactive	
CC(C)[C@@H](C)/C=C/[C@@H](C)[C@H]1CC[C@H]2C3=CC=C4C[C@@H](O)CC[C@]4(C)C3=CC[C@]12C	inactive	
OCC(Cc1ccccc1)Nc1nc(Oc2ccc3c(c2)CCC3)nc2c1ncn2Cc1ccc(-c2ccccc2)cc1 (stereo not given)	inactive	
Cc1[nH]c(/C=C2\C(=O)Nc3ccc(F)cc32)c(C)c1C(=O)NC[C@H](O)CN1CCOCC1	inactive	
CCN(CCCOc1ccc2c(Nc3cc(CC(=O)Nc4cccc(F)c4)[nH]n3)ncnc2c1)CCOP(=O)(O)O	inactive	
O=C1c2c(O[C@@H]3O[C@H](CO)[C@@H](O)[C@H](O)[C@H]3O)cc(O)cc2OC1(O)Cc1ccc(O)cc1 (stereo not given in full)	inactive	
CCCCn1c(-c2ccccc2)nc(-c2ccccc2)c1CN(Cc1ccc2c(c1)OCO2)Cc1ccc2c(c1)OCO2	inactive	
Cc1ccc(C2(COC(=O)C(C)C)CO2)c(OC(=O)C(C)C)c1 (stereo not given)	inactive	
CCC(C)n1cc(C)c2c(C(=O)NCc3c(C)cc(C)[nH]c3=O)cc(-c3ccc(N4CCNCC4)nc3)cc21 (stereo not given)	inactive	
Cn1nccc1Nc1nccc(-c2ccn([C@H](CO)c3ccc(Cl)c(F)c3)c(=O)c2)n1	inactive	
COc1cc2ncnc(Oc3cccc(NC(=O)Nc4cc(C(C)(C)C(F)(F)F)on4)c3)c2cc1OC	inactive	
CC1(C)CC[C@]2(C(=O)OC3OC(CO)C(O)C(O)C3O)CC[C@]3(C)C(=CCC4[C@@]5(C)CC[C@H](OC6OC(C(=O)O)C(O)C(O)C6O)C(CO)(CO)C5CC[C@]43C)[C@@H]2C1 (stereo not given in full)		0.233% [at 11.6 µM]
Nc1ncnc2c1ncn2[C@@H]1O[C@H](CO)C[C@H]1O	inactive	
O=[N+]([O-])c1ccc(-[n+]2nc(-c3ccccc3)nn2-c2ccc(I)cc2)cc1	inactive	
O=C(NC(NC(=S)Nc1ccc(F)c([N+](=O)[O-])c1)C(Cl)(Cl)Cl)C(c1ccccc1)c1ccccc1 (stereo not given)	inactive	
Cc1ccc(C(=O)N2CCN(c3ccc([N+](=O)[O-])cc3)CC2)cc1Cl	inactive	
CC(=O)N1c2ccc(-c3ccc(C(=O)O)cc3)cc2C(Nc2ccc(Cl)cc2)CC1C (stereo not given)	inactive	
C=C1/C(=C/C=C2\CCC[C@]3(C)[C@@H]([C@H](C)/C=C/C(=O)C4CC4)CC[C@@H]23)C[C@@H](O)C[C@@H]1O	inactive	

From PubChem BioAssay (NCATS)
